“And” between values parts separate entries of the source, which are not always exact repeats. Identical values can stand only once. Inconclusive results are not listed. Unmarked numbers belong to inactive results. The source made the active and inactive calls. Calls come from the whole dose curve; as a rule, active = well fitted cell-killing curve with a large enough effect; inconclusive = small, poorly fitted or top-dose-only effect; inactive = flat fitted curve, though single readings scatter.
experiment: Cellular viability qHTS for adrenocortical cancer (ACC) cell line NCI-H295R (AID 1963990); conditions: CellTiter-Glo ATP luminescence, 48 h; series mostly up to 46.1 µM; activity change, negative = viability loss: at the top concentration; note: nearly all actives have a fitted effect of over 60% in size
Text: PI: Naris Nilubol, MD Surgical Oncology Program, National Cancer Institute (NCI) National Institute of Health (NIH), Bethesda, Maryland Adrenocortical cancer (ACC) is a rare malignancy with poor survival outcomes and few treatment options. Currently, mitotane is the only FDA-approved therapy for ACC. Although adjuvant radiation therapy is rarely utilized, it has the potential to improve survival in select cases. Through a quantitative high-throughput drug screen (qHTS), we identified auranofin (AF), a thioredoxin reductase (TXNRD) inhibitor, as a promising candidate drug. This study aims to evaluate whether AF can enhance the efficacy of radiation therapy in the treatment of ACC. Two human ACC cell lines, SW-13 and NCI-H295R, were screened using the National Center for Advancing Translational Sciences (NCATS) Pharmaceutical Collection (NPC) and the Mechanism Interrogation PlatE (MIPE) library (~4,991 compounds). CellTiter-Glo (Cat # G7570, Promega, Madison, WI) was utilized to measure cell viability. Described herein are the results of the corresponding viability assay.
PROTOCOL TABLE (as described by Inglese J, Shamu CE and Guy RK. 2007) SEQUENCE No. (e.g., 1, 2, 3, etc.); […] (e.g., Cells, Incubation, Reagent, etc.); VALUE; DESCRIPTION. 1; Cells; 5 uL; white, solid-bottom, 1536-well tissue-culture treated plates. 2; Time; overnight culture at 37C with 5% CO2. 3; Compounds and control; 23 nL; Kalypsis pin tool (Wako USA) equipped with a 1536-well pin head to transfer to the assay plates. 4; Time; 48 hours; 37C with 5% CO2. 5; Reagent; 4 uL; CellTiter-Glo luminescent substrate mix. 6; Time; 20 min at room temperature. 7; Detection; Luminescence; ViewLux plate reader NOTES (numbers refer to Sequence numbers above) 1. NCI-H295R cells were harvested from a T175 flask and resuspended in ITS-supplemented DMEM serum-free medium at a concentration of 300 000 cells/mL. Then 5 uL of resuspended cells were dispensed into each well of white, solid-bottom, 1536-well tissue-culture-treated plates using a multidrop combi dispenser. The plates were covered with stainless steel gasket lids. 2-3. The plates were cultured overnight at 37C with 5% CO2. Twenty-three nL of compounds (eight selected concentrations from the NPC / MIPE) or positive control (10 mM stock of bortezomib) in DMSO was transferred to each well of the assay plate using a pin tool (Kalypsys, San Diego, CA, USA). The final concentration of the compounds in the 5 uL assay volume ranged from 0.5 nM to 46 uM. 4-6. After 48 hours of incubation at 37C and 5% CO2, 4 uL of CellTilter-Glo luminescent substrate mix (Promega, Madison, WI, USA) was added to each well. Then the plates were incubated for 20 minutes at room temperature. 7. After incubation, luminescence was measured using a ViewLux plate reader (PerkinElmer, Waltham, MA, USA) with a clear filter was used to measure the number of metabolically competent cells. To determine compound activity in the qHTS assay, the titration-response data for each sample was plotted and modeled by a four-parameter logistic fit yielding IC50 and efficacy (maximal response) values. Raw plate reads for each titration point were normalized relative to positive control ([…], 100% inhibition) and DMSO-only wells (basal, 0%). REFERENCES: Inglese J, Shamu CE and Guy RK, Reporting data from high throughput screening of small molecule libraries, Nature Chemical Biology, 2007, 3(8): 438-441. doi.org/10.1038/nchembio0807-438.

Row | SMILES | activity change, negative = viability loss | Potency
1 | CCc1cc(Nc2nccc(-c3c(-c4ccc(OC)c(C(=O)Nc5c(F)cccc5F)c4)nc4ccccn34)n2)c(OC)cc1N1CCC(N2CCN(S(C)(=O)=O)CC2)CC1 | -15.4% | 
2 | Cc1nc2n(c(=O)c1CCN1CCC(C(=O)c3ccc(F)cc3)CC1)CCS2 | -28.2% | 
3 | C/C=C(/C(=C/C)c1ccc(OC(C)=O)cc1)c1ccc(OC(C)=O)cc1 |  | 23.1 µM (active)
4 | O=C(Nc1ccccc1)OCC(CN1CCCCC1)OC(=O)Nc1ccccc1 (stereo not given) |  | 23.1 µM (active)
5 | N[C@H](C(=O)O)[C@@H](O)c1ccc(O)c(O)c1 | -18.1% | 
6 | N#Cc1ccc(Oc2ccc3c(c2)COB3O)cc1 | -8.51% | 
7 | Nc1nccc(-c2c(-c3ccc(F)cc3)ncn2C2CCCCC2)n1 | -27.6% | 
8 | CC(O)c1cc(C(=O)N[C@@H](C)Cn2ccc(-c3ccc(C#N)c(Cl)c3)n2)n[nH]1 (stereo not given in full) | 0.758% | 
9 | CCCSS/C(CCO)=C(\C)N(C=O)Cc1cnc(C)nc1N |  | 9.2 µM (active)
10 | O=C(Nc1ccc(S(=O)(=O)N2CCOCC2)cc1)c1cc(Cl)ccc1NS(=O)(=O)c1ccc(Cl)s1 |  | 20.6 µM (active) and 25.1 µM (active)
11 | Nc1nc2ccccc2n1Cc1ccc(F)cc1 | -23.8% | 
12 | CCCCC(CC)CN1CN(CC(CC)CCCC)CC(C)(N)C1 (stereo not given) | -7.33% | 
13 | Nc1ccc2c(c1)CN1C(=O)c3ccccc3C1=N2 | -21% [at 20 µM] | 
14 | CC(C)=CCOc1ccc(/C=C/C(=O)c2ccc(OCC=C(C)C)cc2OCC(=O)O)cc1 |  | 9.2 µM (active)
15 | Cc1c2oc3c(C)ccc(C(=O)N[C@@H]4C(=O)N[C@H](C(C)C)C(=O)N5CCC[C@H]5C(=O)N(C)CC(=O)N(C)[C@@H](C(C)C)C(=O)O[C@@H]4C)c3nc-2c(C(=O)N[C@@H]2C(=O)N[C@H](C(C)C)C(=O)N3CCC[C@H]3C(=O)N(C)CC(=O)N(C)[C@@H](C(C)C)C(=O)O[C@@H]2C)c(N)c1=O |  | 0.0517 µM (active)
16 | O=C(CCBr)N1CCN(C(=O)CCBr)CC1 | -12.9% | 
17 | COc1ccc(-n2nc(CCC(=O)N(C)O)cc2-c2ccc(Cl)cc2)cc1 |  | 16.4 µM (active)
18 | NC1=NCC2c3ccccc3Cc3ccccc3N12 (stereo not given) | -21.4% | 
19 | CC#CC(=O)N1CCC[C@H]1c1nc(-c2ccc(C(=O)Nc3ccccn3)cc2)c2c(N)nccn12 | -28.9% [at 20 µM] | 
20 | CC1(COc2ccc(CC3SC(=O)NC3=O)cc2)CCCCC1 (stereo not given) |  | 16.4 µM (active)

Row | SMILES | activity change, negative = viability loss | Potency
21 | NC(=O)n1c(O)c(C(=O)c2cccs2)c2cc(Cl)ccc21 |  | 9.2 µM (active)
22 | Nc1ncnc2c1c(COc1cccc(Cl)c1)nn2C1CCOCC1 | -23.2% | 
23 | Nc1n[n+]([O-])c2ccccc2[n+]1[O-] |  | 17.8 µM (active)
24 | NC(=O)c1ccc2nc(-c3ccc(C4(N)CCC4)cc3)c(-c3ccccc3)n2n1 |  | 6.31 µM (active)
25 | OCCN1CCN(CCCN2c3ccccc3C=Cc3ccccc32)CC1 | -28% | 
26 | OC(CCN1CCCCC1)(c1ccccc1)C1CCCCC1 (stereo not given) |  | 4.61 µM (active)
27 | CCCCOC(=O)c1ccc(N)cc1 | -16.9% | 
28 | c1ccc2occc2c1 | -22.6% [at 92.7 µM] | 
29 | COc1ccc(-n2c(SCCCN3C(=O)c4cccc5cccc(c45)C3=O)nnc2-c2ccncc2)cc1 | -16.5% | 
30 | NNC(=O)CP(=O)(c1ccccc1)c1ccccc1 |  | 16.4 µM (active)
31 | CS[C@H]1SC[C@@H]2C(=O)N(C)[C@H](C(C)C)C(=O)OC[C@H](NC(=O)c3cnc4ccccc4n3)C(=O)N[C@H](C)C(=O)N(C)[C@H]1C(=O)N(C)[C@H](C(C)C)C(=O)OC[C@H](NC(=O)c1cnc3ccccc3n1)C(=O)N[C@H](C)C(=O)N2C |  | 0.1 µM (active)
32 | OCCOCCN1CCN(C(c2ccccc2)c2ccc(Cl)cc2)CC1 (stereo not given) | -29.3% | 
33 | O=C1CC[C@H](N2Cc3c(OCc4ccc(CN5CCOCC5)cc4)cccc3C2=O)C(=O)N1 | -9.45% | 
34 | C=C[C@@H]1CN2CCC1C[C@H]2[C@H](O)c1ccnc2ccc(OC)cc12 (stereo not given in full) | 1.4% | 
35 | COc1ccc(S(=O)(=O)NCc2ccc(C(=O)NCCc3ccc(Cl)cn3)cc2)cc1 | -20.4% | 
36 | CN(C)CCOC(c1ccccc1)c1ccc(Br)cc1 (stereo not given) |  | 13 µM (active)
37 | Cn1cc(/C=C2\C(=O)Nc3cccnc32)c2ccccc21 | -21.5% | 
38 | CN(C(=O)CCCOc1ccc2[nH]c(=O)ccc2c1)C1CCCCC1 | -8.37% | 
39 | O=C1NCN(c2ccccc2)C12CCN(CCCC(c1ccc(F)cc1)c1ccc(F)cc1)CC2 |  | 3.26 µM (active)
40 | COc1ccc([C@@H]2Sc3ccccc3NC(=O)[C@@H]2O)cc1 |  | 23.1 µM (active)

From PubChem BioAssay (NCATS)
